PubChem BioAssay (NCI)
This is part of a sample that, as a whole, favours compounds with a hit. Of some 83,000 tested, about 20% had one in any assay.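 Single-concentration screen, 48 h exposure, 96-well plates. Endpoint: percent growth. Below 10 = active.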 Calls of active or inactive are those of the source.

Assays:
Assay in all cases: NCI-60 one-dose screen, 48 h (100 = growth as untreated, 0 = no growth, -100 = all killed)
Conditions in all cases: 10 µM unless noted
[1] = test system: HCT-15 colon
[2] = test system: HT29 colon
[3] = test system: SNB-75 CNS
[4] = test system: SNB-19 CNS
[5] = test system: U251 CNS
[6] = test system: PC-3 prostate
[7] = test system: SK-MEL-5 melanoma
[8] = test system: UACC-62 melanoma
[9] = test system: LOX IMVI melanoma
[10] = test system: SK-MEL-28 melanoma

Measured: growth

CC(C)CNc1nc(N=[N+]=[N-])nc(NCC(C)C)n1
inactive: [1] 54% [100 µM] | [2] 60.4% [100 µM] | [3] 37.3% [100 µM] | [4] 54.8% [100 µM] | [5] 61.9% [100 µM] | [6] 23.3% [100 µM] | [7] 54.6% [100 µM] | [8] 59.1% [100 µM] | [9] 72.6% [100 µM] | [10] 76.9% [100 µM]

N[C@H](CS)C(=O)O
inactive: [1] 96.6% | [2] 95.9% | [3] 84.2% | [4] 96.1% | [5] 105% | [6] 94.1% | [7] 105% | [8] 99.9% | [9] 100% | [10] 125%

Cc1ccc(C2=NNC(c3sc(Cl)nc3Cl)C2)cc1 (stereo not given)
active: [9] 9.94%
inactive: [1] 77.3% | [2] 107% | [3] 96% | [4] 92% | [5] 99.1% | [6] 93.6% | [7] 88.9% | [8] 89.9% | [10] 102%

Cc1ccc2nc(SCC(=O)Nc3ccc(-c4nc5ccccc5s4)c(Cl)c3)[nH]c2c1
inactive: [1] 101% | [2] 106% | [3] 94.6% | [4] 102% | [5] 105% | [6] 107% | [7] 102% | [8] 90.3% | [9] 107% | [10] 118%

CC(=O)Nc1c(Cl)cc2c(c1Cl)Cc1ccccc1-2
inactive: [1] 99.9% | [2] 106% | [3] 94.7% | [4] 101% | [5] 92.4% | [6] 86.9% | [7] 97.3% | [8] 84.8% | [9] 87.9% | [10] 124%

O=CN1N=C(c2ccc(Cl)cc2)CC1c1cccc(Nc2ccnc3cc(Cl)ccc23)c1 (stereo not given)
active: [2] 3.98% | [3] 1.24% | [7] -63.2%
inactive: [1] 16.9% | [4] 43.3% | [5] 13% | [6] 12.8% | [8] 30.3% | [9] 11.3% | [10] 39.3%

C(=C1c2ccccc2-c2ccccc21)c1ccncc1
inactive: [1] 26.9% | [4] 45.1% | [5] 27.8% | [6] 58.6% | [7] 46.6% | [8] 30.8% | [9] 39.5% | [10] 68.8%
active: [2] 8.42% | [3] -5.86%

O=c1ccn(C2CC=C(CO)O2)c(=O)[nH]1 (stereo not given)
inactive: [1] 105% | [2] 111% | [3] 108% | [4] 108% | [5] 102% | [6] 85.9% | [7] 90% | [8] 91.7% | [9] 94% | [10] 106%

C[C@H]1O[C@@H](O[C@H]2[C@@H](O)C[C@H](O[C@H]3[C@@H](O)C[C@H](O[C@H]4CC[C@]5(C)C6CC[C@]7(C)[C@@H](C8=CC(=O)OC8)CC[C@]7(O)C6CC[C@@H]5C4)O[C@@H]3C)O[C@@H]2C)C[C@H](O)[C@@H]1O (stereo not given in full)
active: [1] -85.6% | [2] -89.8% | [3] -80.8% | [4] -100% | [5] -100% | [6] -24.1% | [7] -100% | [8] -82.4% | [9] -100% | [10] -51.5%

CCOc1cc(CCNS(=O)(=O)c2ccc(C)cc2)c(C(C)=O)cc1OCC
inactive: [1] 83.3% [100 µM] | [2] 79.7% [100 µM] | [3] 93.3% [100 µM] | [4] 87.3% [100 µM] | [5] 86.4% [100 µM] | [6] 33.5% [100 µM] | [7] 66.1% [100 µM] | [8] 59% [100 µM] | [9] 87.1% [100 µM] | [10] 108% [100 µM]

Nc1nc2c(nnn2Cc2ccc(Cl)c(Cl)c2)c(=O)[nH]1
inactive: [1] 98.7% | [2] 100% | [3] 90.5% | [4] 95.1% | [5] 96.6% | [6] 79.3% | [7] 107% | [8] 73.9% | [9] 93.9% | [10] 111%

C[C@H]1O[C@@H](O[C@H]2[C@@H](O)C[C@H](O[C@H]3[C@@H](O)C[C@H](O[C@H]4CC[C@]5(C)C6C[C@@H](O)[C@]7(C)[C@@H](C8=CC(=O)OC8)CC[C@]7(O)C6CC[C@@H]5C4)O[C@@H]3C)O[C@@H]2C)C[C@H](O)[C@@H]1O (stereo not given in full)
active: [1] -94.9% | [2] -84.5% | [3] -75.6% | [4] -100% | [5] -100% | [6] -21.3% | [7] -100% | [8] -98.8% | [9] -98.1% | [10] -56.3%

NC(=O)c1cc(Br)cc(Br)c1NS(=O)(=O)c1ccccc1
inactive: [1] 100% | [2] 110% | [3] 68.2% | [4] 105% | [5] 108% | [6] 89.2% | [7] 98.2% | [8] 94.9% | [9] 99.4% | [10] 110%

CC(C)Cn1cnc2c(NCn3nc(-c4cc(Cl)cc(Cl)c4Cl)n(/N=C/c4ccc(Cl)cc4)c3=S)nc3ccccc3c21
inactive: [1] 91.1% | [2] 91.1% | [3] 90.5% | [4] 108% | [5] 86.6% | [6] 83.6% | [7] 57.2% | [8] 72% | [9] 74.4% | [10] 112%

O=C(O)CNC(=O)C1(N2C(=O)c3ccccc3C2=O)CCCC1
inactive: [1] 106% | [2] 105% | [3] 88.2% | [4] 99% | [5] 107% | [6] 104% | [7] 100% | [8] 94.5% | [9] 97.2% | [10] 104%

CCCCc1n(Cc2ccc3ccccc3c2)cc[n+]1Cc1ccc2ccccc2c1
active: [2] -34.4% | [3] -18% | [4] -22.9% | [5] -46.5% | [6] -29.7% | [7] -97.8% | [8] -85.9% | [9] -88.2% | [10] -55%
inactive: [1] 49.5%

O=C(/C=C/c1ccc(C(F)(F)F)cc1)c1ccc(Nc2nc(NCCO)nc(NCCO)n2)cc1
inactive: [1] 45.5% | [3] 55.8% | [4] 56.7% | [6] 48.7% | [7] 76.5% | [8] 79.1% | [10] 94.9%
active: [2] 5.46% | [5] -21.2% | [9] -44.2%

CCCCN=C(N)c1ccc(OCCSCCOc2ccc(C(N)=NCCCC)cc2)cc1
inactive: [1] 90.5% | [2] 44% | [3] 65.7% | [4] 36.7% | [5] 34.5% | [6] 44.4% | [7] 22.6% | [8] 58.3% | [9] 58.1% | [10] 69.6%

COc1cc2c(cc1OC)C(CC1(O)CCCCC1)N(S(=O)(=O)c1ccc(C)cc1)CC2 (stereo not given)
active: [6] 2.56% [100 µM]
inactive: [1] 22.7% [100 µM] | [2] 21.1% [100 µM] | [3] 40.8% [100 µM] | [4] 48.9% [100 µM] | [5] 34.1% [100 µM] | [7] 18.7% [100 µM] | [8] 27.4% [100 µM] | [9] 29.3% [100 µM] | [10] 55% [100 µM]

COc1cc(/C=C/C(=O)C(C(=O)/C=C/c2ccc(OC(=O)CCNc3nnc(C)s3)c(OC)c2)C(=O)CCNc2nnc(C)s2)ccc1OC(=O)CCNc1nnc(C)s1
active: [1] -43.2% | [2] -69% | [3] -13.6% | [6] -16.4% | [7] -22.6% | [8] -67.6% | [9] -68.7% | [10] -15.6%
inactive: [4] 32.7% | [5] 11.1%

CN(C)CCCNc1nn2c(=O)c3ccccc3nc2c2ccccc12
inactive: [1] 55.3% | [2] 32.6% | [3] 51.2% | [4] 69.7% | [5] 57.2% | [6] 62.1% | [7] 52.6% | [8] 67.3% | [9] 33.8% | [10] 93.2%

CCCc1n(Cc2ccc3ccccc3c2)cc[n+]1Cc1ccc2ccccc2c1
active: [2] -22.5% | [3] -13.9% | [4] -7.08% | [5] 0.776% | [6] -2.89% | [7] -98.1% | [8] -67.2% | [9] -84.3% | [10] -40.3%
inactive: [1] 53.8%

O=C1C(=O)/C(=C/c2ccccc2)CCCCCC/C1=C/c1ccccc1
active: [2] -25.6% | [9] -73.5%
inactive: [1] 32.2% | [3] 68% | [4] 67.9% | [5] 11% | [6] 55.4% | [7] 88.2% | [8] 79.6% | [10] 94.9%

CNCCCn1c2c(c3ccc(F)cc3c1=O)C(=O)c1cc(OC)cnc1-2
active: [1] -3.12% | [2] -20.9% | [3] -23.4% | [5] -25.8% | [6] 6.67% | [7] -97.3% | [8] -33.4% | [9] -70.7% | [10] 9.85%
inactive: [4] 11.9%

Nc1ccccc1C#Cc1ccccc1C#Cc1ccc(OCCCCCCOc2ccc(C#Cc3ccccc3C#Cc3ccccc3N)cc2)cc1
inactive: [1] 106% | [2] 108% | [3] 105% | [4] 112% | [5] 100% | [6] 97% | [7] 82.4% | [8] 96.6% | [9] 103% | [10] 109%

COc1cc(C2=NN(C=O)C(c3cccc(Nc4ccnc5cc(Cl)ccc45)c3)C2)cc(OC)c1OC (stereo not given)
inactive: [1] 52.4% | [2] 22% | [3] 74.3% | [4] 76.2% | [5] 66.8% | [6] 42.7% | [7] 68.1% | [8] 96.4% | [9] 54.5% | [10] 90.6%
